The campaign covered roughly 16,000 compounds. About 5,700 (36%) were called active. About 24% were inconclusive and are not listed. Calls follow the shape of the dose curve; as a rule, active = well fitted curve in the direction sought with a large enough effect; inconclusive = small, poorly fitted or top-dose-only effect, or effect the other way; inactive = no such curve, though single readings can be large or run the other way. This is one part of the list.
Target: Cytochrome P450 1A2 (Homo sapiens) (UniProt P05177)
Sequence (P05177 whole entry, looked up): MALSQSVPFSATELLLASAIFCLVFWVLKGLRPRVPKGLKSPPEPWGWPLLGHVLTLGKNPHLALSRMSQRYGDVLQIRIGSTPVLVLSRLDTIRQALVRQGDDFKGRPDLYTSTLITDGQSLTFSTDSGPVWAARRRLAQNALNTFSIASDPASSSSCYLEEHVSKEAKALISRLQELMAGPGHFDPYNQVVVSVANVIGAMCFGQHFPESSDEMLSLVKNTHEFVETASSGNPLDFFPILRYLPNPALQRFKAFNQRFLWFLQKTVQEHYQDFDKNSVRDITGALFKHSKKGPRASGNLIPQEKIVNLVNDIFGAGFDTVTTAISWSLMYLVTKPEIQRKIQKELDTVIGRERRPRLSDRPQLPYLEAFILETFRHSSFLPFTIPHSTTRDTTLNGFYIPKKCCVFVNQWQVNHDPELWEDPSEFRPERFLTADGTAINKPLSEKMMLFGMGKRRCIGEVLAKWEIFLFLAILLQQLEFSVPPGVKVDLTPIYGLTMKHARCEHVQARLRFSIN
Assay: Cytochrome panel assay with activity outcomes
Settings: recombinant CYP, pro-luciferin dealkylation, luminescence, p450-cyp1a2; series mostly up to 57.1 µM
% is scaled to controls: 0 for no effect and ±100 for the full control effect.

AC50, active:
CCOC(=O)C1=C(N)Oc2ccc(Br)cc2[C@@H]1[C@@H](C#N)C(=O)OCC 0.251 µM, COc1cc(C)nc(N2CCCC(C(=O)Nc3cc(Cl)ccc3OC)C2)n1 (configuration not stated) 3.55 µM, COC(=O)c1sccc1NC(=O)CSc1ccc(Cl)cc1 14.1 µM, O=c1sc2ccccc2n1CCCOc1ccccc1 15.8 µM, Clc1ccccc1-c1nc(N2CCNCC2)c2ccccc2n1 2.51 µM, COc1ccc(-c2csc(N3C(=N)SCC3=O)n2)cc1 0.631 µM, COc1ccc(/C=N/NC(=S)NC2CCS(=O)(=O)C2)cc1OC (configuration not stated) 6.31 µM, COc1ccc(CNc2ncnc3ccc(-c4cccnc4)cc23)c(OC)c1 0.398 µM, CCOC(=O)N1CCN(c2nc(-c3ccco3)cc(C(F)(F)F)n2)CC1 0.501 µM, CCC(CC)C(=O)Nc1ccc(C)c(O)c1 12.6 µM, Nc1cc(Cl)ccc1Oc1ccccc1 7.94 µM, COc1ccc(Oc2c(Cl)cnn(-c3ccccc3)c2=O)cc1 7.08 µM, CN(C)C(=O)c1ccc(-c2nc(Nc3ccccc3)c3ccccc3n2)cc1 0.398 µM, Clc1ccccc1-c1nccc(NCCN2CCOCC2)n1 2 µM, OCc1ccc(-c2nn(Cc3ccccc3)c3ccccc23)o1 1.58 µM, Cn1c(=O)c(-c2ccc(F)cc2)nc2cnc(Oc3ccccc3)nc21 0.316 µM, Cc1cccc(CNc2ncnc3ccc(-c4cccnc4)cc23)c1 0.316 µM, C=CCN(CC=C)C(=S)NC(=O)c1ccc(OC)c(Br)c1 0.562 µM, CCOc1cc(-c2noc(N)c2C#N)cc(OCC)c1OCC 0.141 µM, COCCNc1ncnc2ccc(-c3ccccc3C(F)(F)F)cc12 1.58 µM, CN(Cc1ccco1)c1ncnc2ccc(-c3ccccc3Cl)cc12 2 µM, N#C/C(=C\c1ccc(O)c(O)c1)C(=O)NCCCc1ccccc1 12.6 µM, CCOC(=O)c1cccc(NC(=O)COc2ccc([N+](=O)[O-])cc2)c1 12.6 µM, Cc1ccccc1C(=O)c1c[nH]c(C(=O)NCC2CCCO2)c1 (configuration not stated) 25.1 µM, COc1ccc(OC)c(NC(=O)c2c3c(nc4ccccc24)CCC3)c1 12.6 µM

AC50, inactive:
Cc1nnsc1SC(C)C(=O)O (configuration not stated), CCCS(=O)(=O)N1CCCC(C(=O)NCCN(C)Cc2ccccc2)C1 (configuration not stated), O=C(c1ccco1)N1CCC2(CCN(Cc3nccs3)CC2)CC1, CCCCCCCCCCCCCCSCC(=O)O, Cc1ccc(/C=C/C(=O)NC(=S)Nc2ccccc2C(=O)NC2CCCCC2)cc1, COc1cccc(NC(=O)Cc2c(C(=O)O)[nH]c3ccccc23)c1, CO[C@]1(NC(=O)C2SC(=C(C(N)=O)C(=O)O)S2)C(=O)N2C(C(=O)O)=C(CSc3nnnn3C)CS[C@H]21 (some centres not stated), CCCN(C(=S)Nc1ccccc1)C1CCS(=O)(=O)C1 (configuration not stated), C#C[C@H](N)CCC(=O)O, CC(=O)c1ccc(S(=O)(=O)NC(=O)NC2CCCCC2)cc1, COc1ccc(-c2nc3cnc(N4CCNCC4)nc3n(Cc3ccc(F)cc3)c2=O)cc1, Cc1ccc(C(=O)N/N=C/c2sc(=O)n(Cc3cccc(C(=O)O)c3)c2Cl)cc1, COc1ccc(NC(=O)N2CCCC3(CCN(C(=O)c4cc(C(F)(F)F)cc(C(F)(F)F)c4)CC3)C2)cc1, CN1CCC(=C2c3ccccc3C=Cc3ccccc32)CC1, O=c1c2c(n3cnnc3n1-c1ccccc1)-c1ccccc1CC21CCCCC1, O=C(O)[C@H]1CCCNC1, CC(NC(=O)c1cccc(F)c1)C(c1cccs1)N1CCN(C)CC1 (configuration not stated), CCOC(=O)C(NC(C)=O)C(=O)O (configuration not stated), O=S(=O)(c1ccccc1)N1CCC2(CCN(Cc3ccncc3)CC2)CC1, O=C(N/N=C/c1cccc(C(F)(F)F)c1)C1CCN(c2ncc(C(F)(F)F)cc2Cl)CC1, NC(=O)CCCC1=NS(=O)(=O)c2ccccc2N1, Cc1cccc(C(=O)NC2CCN(C(=S)NCc3ccco3)CC2)c1, CC[C@H]1C(=O)OC[C@H]1Cc1cncn1C, Cc1ccc(C)c(N2CCN(C(=O)C3CCN(S(=O)(=O)c4cccc5nsnc45)CC3)CC2)c1, O=C1CCCC2=C1C(c1ccc(OS(=O)(=O)c3ccc(Cl)cc3)cc1)C1=C(CCCC1=O)O2, O=C(O)CCCCCCCC(=O)O, O=C(Nc1cccc(F)c1)N1CCC2(CC1)CCN(C(=O)c1ccco1)CC2, COc1ccc(N2C(=O)CSC2c2cccc(F)c2)c(OC)c1 (configuration not stated), COc1ccccc1CN1CCC2(CC1)CCN(S(=O)(=O)c1ccccc1)CC2, CCn1c(O)c(/C=N/N=C2CCCC2)c2ccc(C3=NNC(=O)CC3)cc21, N#Cc1ccc(CN2CCCC3(CCN(S(=O)(=O)c4ccccc4)CC3)C2)cc1

activity, negative = inhibition, inactive:
OC(CCCN1CCCCC1)(c1ccccc1)c1ccccc1 -1.9% [at 25.6 µM], C/C(CCN1CCc2nc(-c3ccccc3)c(-c3ccccc3)cc2C1)=N\O[C@@H](C)c1cn([C@@H]2COC[C@@H]2O)nn1 -3.92% [at 11.4 µM], C/C(CCN1CCc2nc(-c3ccccc3)c(-c3ccccc3)cc2C1)=N\OC[C@@H](O)[C@@H]1O[C@@H]2OC(C)(C)O[C@@H]2[C@H]1O -5.51% [at 11.4 µM], CCOc1ccccc1-n1nnnc1SCC(=O)Nc1cc(C)on1 -7% [at 11.4 µM], CC1(C)OCC([C@H](O)C2=CCCCC2=O)CO1 -1.5% [at 11.4 µM], NC(N)=NNC(=O)C(=O)O -1.69% [at 11.4 µM]

Reference: PubChem BioAssay AID1851 (National Center for Advancing Translational Sciences (NCATS), 2009)
